D1 potentiator: Potentiators of Human D1 Dopamine Receptor: qHTS; D(1A) dopamine receptor (Homo sapiens), P21728; HEK293 TREx D1 cells, calcium flux, dopamine EC20 potentiation; potentiation, % at 10 µM; hit rate 0.036% among 360,000; in the data active means potentiation above about 30%
TRHR agonist: qHTS for Small Molecule Agonists and Allosteric Enhancers of Human TRH Receptor: Primary Screen for Agonists; hit rate 0.18% among 360,000; Thyrotropin-releasing hormone receptor (Homo sapiens), P34981; activation, % at 2 µM; TRHR cells, calcium flux fluo-8, FDSS agonist mode
Target sequence (P34981 whole entry, looked up): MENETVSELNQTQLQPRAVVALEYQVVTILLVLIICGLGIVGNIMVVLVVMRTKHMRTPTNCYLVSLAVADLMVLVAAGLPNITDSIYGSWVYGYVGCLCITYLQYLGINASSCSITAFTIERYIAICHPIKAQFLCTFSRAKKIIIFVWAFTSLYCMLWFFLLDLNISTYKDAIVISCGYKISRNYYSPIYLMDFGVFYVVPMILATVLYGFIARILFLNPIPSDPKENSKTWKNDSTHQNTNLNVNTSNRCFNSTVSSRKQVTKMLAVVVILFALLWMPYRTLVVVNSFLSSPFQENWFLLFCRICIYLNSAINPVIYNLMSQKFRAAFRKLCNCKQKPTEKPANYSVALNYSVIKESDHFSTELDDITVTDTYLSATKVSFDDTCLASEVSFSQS
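In this calcium-flux screen, cells bearing human TRHR are dye-loaded with fluo-8, baselined for 10 cycles, then exposed to library compounds; positive kinetic calcium responses during the agonist phase mark hits, with TRH as control.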
D1 antag: Antagonist of Human D 1 Dopamine Receptor: qHTS | D(1A) dopamine receptor (Homo sapiens), P21728 | HEK293 TREx D1 cells, calcium flux, dopamine EC80; active compounds read low | activity change, negative = inhibition, % at 10 µM | hit rate 3.2% among 360,000 | AID 504652, 2011; in the data active means activity change below about -30%
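Antagonism measured as reduced calcium response to an EC80 dopamine addition following 180 s compound pre-read; cells were inducible HEK293 Trex D1 plated overnight at 30 C, read kinetically at 1 cycle/sec.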
D1 ag: Allosteric Agonists of the Human D1 Dopamine Receptor: qHTS; HEK293 T-REx D1 cells, calcium flux, agonist mode; activation, % at 2 µM; hit rate 1% among 360,000
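Agonism was scored from calcium flux recorded over 180 s (1 read/s) after pintool compound addition, following a 10-cycle baseline. Cells were inducible force-coupled HEK293 TREx D1, plated overnight at 30 C and loaded with no-wash calcium dye.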
TRHR enhancer: qHTS for Small Molecule Agonists and Allosteric Enhancers of Human TRH Receptor: Primary Screen for Enhancers; Thyrotropin-releasing hormone receptor (Homo sapiens), P34981; TRHR cells, fluo-8 calcium fluorescence, EC20 TRH enhancement; enhancement, % at 2 µM; hit rate 0.66% among 360,000; AID 493056, 2011; in the data active means enhancement above about 30%
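TRHR-expressing cells loaded with fluo-8 calcium dye were read kinetically (ex 480/em 530) during compound addition, then stimulated with an EC20 of TRH (10 nM final). Enhancement of the Gq-mediated intracellular calcium response was scored.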
LDHA block: qHTS assay for inhibitors of human lactate dehydrogenase; AID 1347041, 2019; L-lactate dehydrogenase A chain (Homo sapiens), P00338; purified LDHA, NADH/diaphorase-resazurin fluorescence; active compounds read low; hit rate 0.15% among 480,000; activity change, % (values are at about 110 or 230 µM); in the data active means activity change below about -30%
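Human LDH5 (2 nM) was incubated with 0.06 mM NADH and 0.2 mM pyruvate for 5 min at room temperature in Tris pH 7.4. Remaining NADH was coupled through diaphorase/resazurin, and resorufin fluorescence was read at 0 and 20 min.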
A number is an active result; . = inactive; / = no result shown; ! = not active in a repeat. An excerpt weighted towards active compounds, which were near 3.6% of everything screened. Unless noted, no stated cut-off is given here; in the data, active means activation above about 30%; inactive means the rest.

SMILES	D1 potentiator	TRHR agonist	D1 antag	D1 ag	TRHR enhancer	LDHA block
CC1CN(C(=O)CCN2C(=O)c3ccccc3C2=O)CC(C)O1 (stereo unspecified)	.	.	-32	.	.	.
Cc1ccc(NC(=S)NCc2ccccc2)cc1[N+](=O)[O-]	.	.	.	.	.	.
CCc1ccccc1NC(=O)CSc1ncc2c(n1)-c1ccccc1N(Cc1ccc(C)cc1)S2(=O)=O	.	.	-37	.	.	.
CCCCCn1nc(C(=O)Nc2nc(C)cs2)c2ccccc2c1=O	/	/	/	/	/	.
CCOc1ccccc1CNS(=O)(=O)c1ccc2c(c1)C(C)(C)C(=O)N2C	.	.	-35!	.	.	.
CCOC(=O)c1cc2c(ccn2C)n1CC(=O)N(Cc1ccccc1)c1ccc(F)cc1	.	.	-37	.	.	.
COc1ccc(CNC(=O)C2CCN(C(=O)N3CC(C)Oc4ccc(C)cc43)CC2)cc1 (stereo unspecified)	.	.	.	.	.	.
Cc1ccc(N)c2cccnc12	/	/	/	/	/	.
CCn1c(SCC(=O)Nc2ccc(F)cc2)nnc1C1CC1	.	.	.	.	41	.
COc1ccc(CN2CCN(Cc3c[nH]c4ccccc34)CC2)cc1OC	/	/	/	/	/	-32
O=C(Nc1csc([N+](=O)[O-])c1)Nc1ccccc1Cl	.	.	-31	.	.	.
Cc1ccc(C)c(NC2=NC3(CCCCC3)N=C(N)N2)c1	.	.	.	.	.	.
CCN(C(=O)CSc1nc2ccccc2n1CC(=O)NCc1ccc(OC)cc1)c1ccccc1	.	.	.	35	.	.
CC1CCN(CCOc2ccc(OCc3ccccc3)cc2)CC1	.	.	-41.1	32.9	.	.
COc1ccc(NS(=O)(=O)c2cc(Br)cc3c2N(C(=O)C2CC2)CC3)cc1OC	.	.	.	.	49	.
Cn1cc(C(=O)c2ccccc2)cc1-c1nc2ccccc2n1C	.	.	-31	.	.	.
CN1CCN(c2ccc3nnc(CCC(=O)NCC4CCN(Cc5ccc(F)cc5)CC4)n3n2)CC1	/	/	/	/	/	.
COc1ccc(Cc2nc3ccc(C(=O)N(C)Cc4cc(C)[nH]n4)cc3o2)cc1OC	.	.	.	.	.	.
CC(=O)NNC(=S)Nc1ccc(Cl)c(Cl)c1	/	/	/	/	/	.
CCC(C)Oc1ccc(C2CC(=O)NC3=C2C(=O)CC(C)(C)C3)cc1 (stereo unspecified)	/	/	/	/	/	.
CCOC(=O)c1cncc(C#CCOC(=O)Nc2ccc(OC(F)(F)F)cc2)c1	.	.	-34	.	.	.
CCOc1ccc(/C=C2/SC(=S)N(C(C(=O)O)c3ccccc3)C2=O)cc1OCC (stereo unspecified)	.	.	.	.	.	.
Cc1ccc(NC(=O)CN(C)C(=O)Cn2c(=O)oc3ccccc32)cc1	.	.	.	.	31	.
Cc1ccccc1C(=O)NCCc1cccnc1	/	/	/	/	/	.
CN(C)c1ccc(CNc2nc(-c3ccccc3)nn2S(C)(=O)=O)cc1	.	.	.	.	.	.
SMILES	D1 potentiator	TRHR agonist	D1 antag	D1 ag	TRHR enhancer	LDHA block
Nc1nn(Cc2ccc(Cl)cc2Cl)cc1Br	/	/	/	/	/	.
COC(=O)c1ccc(CN(C)S(=O)(=O)c2ccc3c(c2)OCCCO3)cc1	/	/	/	/	/	.
S=C(NCC1CCCO1)Nc1ccc(Nc2ccccc2)cc1 (stereo unspecified)	.	.	-34	.	.	.
CSc1nc2cc(S(=O)(=O)N3CCCCC3)ccc2s1	.	.	-31	.	.	.
Cc1ccc(NC(=O)c2sc3nc(-c4ccncc4)ccc3c2N)cc1	.	.	.	165	.	.
Cc1ccc(C2C(C#N)=C(N)Oc3n[nH]c(C)c32)cc1 (stereo unspecified)	.	.	.	.	.	.
Cc1ccc(CCNC(=O)C2CC(=O)N(C3CCCCC3)C2)cc1 (stereo unspecified)	.	.	.	.	.	.
CCCCS(=O)(=O)CCS(=O)(=O)CCCC	/	/	/	/	/	.
C#CCOCCOCCOCCNc1nc(N2CCN(C(=O)CCCCCCCCCCNC(=O)[C@H](CCC(=O)O)n3cc(CCCCCN)nn3)CC2)nc(N2CCN(C(=O)CCCCCCCCCCNC(=O)[C@@H]([C@H](C)O)n3cc(C)nn3)CC2)n1	.	.	.	.	.	.
COc1ccc(NCc2nnc(SCC(=O)Nc3nc(-c4ccccc4)cs3)n2-c2ccccc2)cc1	.	.	-60	.	.	.
COc1ccc(CN2CCC(N3CC(C)OC(C)C3)CC2)c(OC)c1 (stereo unspecified)	.	.	.	.	.	-32
O=C1/C(=C\c2ccc(O)c(O)c2)SC(=S)N1Cc1ccccc1	.	.	.	78	.	.
N#Cc1c(N)nc(SCc2ccncc2)c(C#N)c1-c1cccs1	.	.	-34	.	.	.
Cc1ccc(N(CC(=O)N2CCC(C(N)=O)CC2)S(=O)(=O)c2ccccc2)cc1C	/	/	/	/	/	.
O=C(Cn1c(=O)oc2ccccc21)Nc1ccc2c(c1)OCCO2	.	.	.	.	.	.
CC(=O)NCCc1sc(-c2cccc(F)c2)nc1C	/	/	/	/	/	.
Cc1ccc2ncccc2c1N	.	.	-63	.	.	.
O=C(NCCc1cccc2ccccc12)c1ccc2ccccc2n1	/	/	/	/	/	.
COc1ccc(NC(=O)c2cc(-c3ccccn3)n[nH]2)cc1Cl	/	/	/	/	/	.
O=C(Nc1ccc(F)cc1F)c1cc(=O)c2ccccc2o1	/	/	/	/	/	.
O=C1c2cccc3c(N4CCCCC4)ccc(c23)C(=O)N1CCO	.	69	.	109	.	.
Cc1c2ccccc2nc2c(F)c(N(C)C)c(F)c(F)c12	.	40	.	62	.	.
Cc1ccc(C(=O)Nc2cccc(O)c2)cc1S(=O)(=O)N1CCCCCC1	.	.	-33!	.	.	.
CCn1c(=O)cc(N2CCC3(CC2)OCCO3)[nH]c1=O	.	.	-60	.	.	.
Cc1ccc(-n2ncc3c(N4CCC(C(N)=O)CC4)ncnc32)c(C)c1	.	.	.	.	.	.
Cc1cc(SCC(=O)N(CCC#N)CCC#N)nc2c(C)cccc12	/	/	/	/	/	.
CCCC(C(=O)Nc1ccc(C)c(S(=O)(=O)N2CCOCC2)c1)c1ccccc1 (stereo unspecified)	.	.	.	.	.	.
CCOc1ccc(CNC(=O)C2CCN(C(=O)N3CC(C)Oc4ccccc43)CC2)cc1 (stereo unspecified)	.	.	-38	.	.	.
COCCn1c(C)cc(O)c(C(c2ccccc2F)N2CCN(c3ccccc3)CC2)c1=O (stereo unspecified)	.	.	.	.	.	.
